Most compounds without a hit are left out; they make up all but 3.6% or so of the library.
IMPase Li inh = IMPase inhibition in cells with lithium potentiation; CHO-M1 cells, IP1 TR-FRET (IP-One), carbachol + lithium; Potency, µM (doses to about 59.4 µM), for inactives: at the highest dose activity, negative = IMPase inhibition, actives largely listed as inhibitors; 0.35% of 210,000 active; AID 1457;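 note: IP1 builds up when IMPase is blocked and the TR-FRET signal falls; plate controls were basal vehicle for no effect and high inhibitor control for full effect; nearly all actives have a fitted effect of over 50% in size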
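CHO cells stably expressing M1 receptor (2000/well) were cultured 16–30 h, then exposed to compounds with a small lithium addition for 30 min at 37C. IP1 was measured by TR-FRET competition; AC50 from Hill fits.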
KDM4E inh = blocks human JMJD2E demethylase activity | B2RXH2 | JMJD2E catalytic domain, FDH-coupled NADH fluorescence (FDH is formaldehyde dehydrogenase) | Potency, µM (doses to about 57.1 µM), inactives show top-dose activity change, negative = inhibition, usual class: inhibitors | 1.6% of 230,000 active | AID 2147; active = well fitted inhibition curve with a large enough effect, not every such curve was filed as active; inconclusive = small, poorly fitted or top-dose-only effect, or another doubt; inactive = no such curve, though single readings can be large or run the other way;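 note: 0% = wells with enzyme and -100% = buffer wells without enzyme; nearly all actives have a fitted effect of over 50% in size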
Target sequence (B2RXH2 1-337 limits assumed): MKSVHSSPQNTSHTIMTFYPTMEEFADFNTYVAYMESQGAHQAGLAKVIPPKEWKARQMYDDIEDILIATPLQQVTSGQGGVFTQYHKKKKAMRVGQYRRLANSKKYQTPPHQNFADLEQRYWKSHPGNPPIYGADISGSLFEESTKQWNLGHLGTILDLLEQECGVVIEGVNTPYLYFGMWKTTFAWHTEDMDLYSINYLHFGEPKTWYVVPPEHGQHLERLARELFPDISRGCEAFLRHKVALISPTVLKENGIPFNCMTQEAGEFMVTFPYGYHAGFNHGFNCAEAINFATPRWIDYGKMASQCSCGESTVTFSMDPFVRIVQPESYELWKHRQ
Epigenetic reg = regulators of epigenetic silencing causing reporter derepression in mouse cells; Potency, µM (series often up to 53.9 µM), without a hit: top-dose GFP activation, usual class: activators; murine LDR cells, GFP reporter derepression, 30 h; 0.2% of 280,000 active; AID 1865; note: % of control where 0% means no effect; nearly all actives have a fitted effect of over 60% in size
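GFP-positive cell count by laser-scanning cytometry (objects 20–120 um) after 30 h, 37 C compound exposure of murine LDR cells; reporter is CMV-GFP integrated at a silenced locus, inducible by HDAC or DNMT inhibitors.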
Sfp PPTase inh = blocks B. subtilis Sfp PPTase activity; Biochemical Sfp PPTase activity, qHTS; Potency, µM, for inactives: largest response in the series, negative = inhibition, usual class: inhibitors; 3.5% of 310,000 active;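 note: the enzyme is Sfp with the accession as filed and its product quenches rhodamine fluorescence; 0% = enzyme reaction without inhibitor and -100% = no enzyme wells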
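After 15 min at room temperature with compound, 15 nM Sfp received 5 uM rhodamine-CoA plus 12.5 uM BHQ-2-ybbR (50 mM Hepes pH 7.6, 10 mM MgCl2). Rate came from the fluorescence difference over 30 min, ex 525/em 598 nm.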
NPSR antag = blocks cAMP signaling of the human neuropeptide S receptor. CHO-NPSR cells, cAMP TR-FRET, antagonist mode. Potency, µM (doses to about 38.3 µM), for inactives: at the top dose activity change, negative = inhibition, most hits filed as inhibitors. 1% of 220,000 active; note: % is set by controls: 0 for no effect and ±100 for the full control effect; nearly all actives have a fitted effect of over 50% in size
Target sequence (Q6W5P4 whole entry, looked up): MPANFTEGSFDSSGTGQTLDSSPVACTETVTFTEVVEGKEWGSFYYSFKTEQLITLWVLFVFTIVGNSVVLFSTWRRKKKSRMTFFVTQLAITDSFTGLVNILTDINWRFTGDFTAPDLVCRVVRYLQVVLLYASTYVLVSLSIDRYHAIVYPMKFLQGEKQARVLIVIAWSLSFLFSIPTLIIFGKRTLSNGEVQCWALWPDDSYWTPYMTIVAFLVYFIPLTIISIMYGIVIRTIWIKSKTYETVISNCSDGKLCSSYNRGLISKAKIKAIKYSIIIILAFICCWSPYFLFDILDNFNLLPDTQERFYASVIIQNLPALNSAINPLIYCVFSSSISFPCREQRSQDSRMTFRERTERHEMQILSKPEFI
KAT2A inh = blocks human GCN5L2 histone acetyltransferase; Q92830; GCN5L2 HAT assay, ThioGlo1 CoA-SH fluorescence; Potency, µM (series often up to 58.9 µM), without a hit: top-dose activity change, negative = inhibition, actives largely listed as inhibitors; 0.21% of 390,000 active; AID 504327; note: % is set by controls: 0 for no effect and ±100 for the full control effect
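Fluorescence readout, Ex340nm/Em540nm: ThioGlo1 (50uM final) reacts with free CoA thiol released as 20nM GCN5L2 acetylates H3(1-25) peptide (75uM) using acetyl-CoA (70uM). Compound and enzyme sat 15 min beforehand; 20 min room-temperature reaction.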
* hit, by the source's call; ? = inconclusive; · = no result given; [ ] = remark or other dose. Unless noted, calls come from the whole dose curve; as a rule, active = well fitted curve in the direction sought with a large enough effect; inconclusive = small, poorly fitted or top-dose-only effect, or another doubt; inactive = no such curve, though single readings can be large; an effect the other way counts as inactive or inconclusive. Potency is the fitted concentration of half-maximal effect.

SMILES	IMPase Li inh	KDM4E inh	Epigenetic reg	Sfp PPTase inh	NPSR antag	KAT2A inh
COc1cccc(C2c3c(oc4cc(C)cc(C)c4c3=O)C(=O)N2CCc2ccc(OC)c(OC)c2)c1 (centres undefined)	·	·	-3%	·	·	-3%
CC(C)C[C@H](NC(=O)[C@H](CCCCN)NC(=O)[C@H](CCC(N)=O)NC(=O)[C@H](Cc1cnc[nH]1)NC(=O)[C@H](Cc1cnc[nH]1)NC(=O)[C@@H](N)C(C)C)C(=O)N[C@H](C(=O)N[C@@H](Cc1ccccc1)C(=O)N[C@@H](Cc1ccccc1)C(=O)N[C@@H](C)C(=O)N[C@@H](CCC(=O)O)C(=O)N[C@@H](CC(=O)O)C(=O)N[C@H](C(=O)NCC(=O)N[C@@H](CO)C(=O)N[C@@H](CC(N)=O)C(=O)N[C@@H](CCCCN)C(=O)O)C(C)C)C(C)C	·	·	·	31%	·	-22%
COc1ccc(-c2nn(-c3ccccc3)cc2/C=C2/SC(=S)N(CCC(=O)O)C2=O)cc1	·	·	·	-7%	·	?
O=C(/C=C1\NC2(CCCC2)Cc2ccccc21)C(=O)N/N=C/c1ccc(O)c(O)c1	29%	-3%	2%	3%	13µM*	?
CCNC(=S)/N=C(/Nc1ccccc1)Nc1nc(C)cc(C)n1	·	-8%	0%	4.5µM*	-49%	0%
COc1cccc(C(=O)CC2c3c(c(Br)c4c(c3OC)OCO4)CCN2C)c1 (centres undefined)	6%	-3%	-1%	-25%	·	·
O=C(O)CCCN1C(=O)/C(=C\c2ccco2)SC1=S	6%	?	-3%	18µM*	33%	-9%
COC(=O)C1=NOC2(C=C(Br)C(OC)=C(Br)C2=O)C1 (centres undefined)	·	·	0%[10.1 µM]	0.79µM*	·	·
CC1CN(CCOCCOc2ccccc2-c2ccccc2)CC(C)O1 (centres undefined)	·	·	·	45µM*	·	-2%
Cc1cccc(Nc2nc(C)cc(C)c2C#N)c1	·	·	·	5%	·	-5%
O=C(NCc1ccco1)/C(=C/c1ccccc1)NC(=O)c1ccco1	·	·	·	15%	·	-2%
O=C(COc1ccc(/C=N/NC(=O)c2cc3ccccc3o2)cc1Br)Nc1ccccc1	-28%[38.3 µM]	?	9%	?	10µM*	-28%
COc1ccc(C2CC(=O)Oc3c(C(CCN4CCCCC4)c4ccc(N(C)C)cc4)c(OC)cc(OC)c32)cc1 (centres undefined)	·	-4%	1%	-10%	-30%	-10%
C=CC1=C2C=C(C3CC3)N(c3ccc(OC)cc3)C=C2C(=O)C(C)(OC(=O)c2ccco2)C1=O (centres undefined)	4%	15%[11.4 µM]	·	5%	·	·
N#Cc1ccc(/C=C/C(=O)c2cccnc2)cc1	9%	-4%	0%	50µM*	-10%	1%
COc1ccc(C2=C(C)C(=NCCCN3CCN(c4cc(C)ccc4C)CC3)NS2(=O)=O)cc1	·	·	?	·	·	-7%
CCOC(=O)c1c(C)[nH]c(CCC(=O)NCc2ccccc2Cl)c1C	·	·	0%	·	·	-2%
CC1=NOC(=O)/C1=C/c1ccc(O)c(Cl)c1	·	·	·	-35%	·	-9%
O=C(O)CCc1n[nH]c(=S)[nH]c1=O	0%	8%	1%	56µM*	11%	-9%
S=c1[nH]cc(-c2ccccc2)n1-c1ccccc1	1%[38.3 µM]	-14%	-2%	45µM*	-3%[46.1 µM]	3.5µM*
Cc1cc(=O)oc2c(O)c(O)ccc12	30%	2.2µM*	-3%	45µM*	·	?
O=C(NCc1cccnc1)/C(=C\c1ccc(-c2ccc(Cl)c(Cl)c2)o1)S(=O)(=O)c1ccccc1	8%	-2%	0%	-15%	13µM*	-11%
Cc1cccc2sc(N(CCN(C)C)C(=O)/C=C/c3cccs3)nc12	11%	?	6%	32µM*	-26%[46.1 µM]	12%
CCOC(=O)C(=O)C1(C(=O)OCC)Oc2cc(OC)cc(OC)c2C(=O)C1c1ccccc1 (centres undefined)	-4%	?	1%	-19%	·	-10%
Cc1ccc(NS(=O)(=O)c2cc([N+](=O)[O-])ccc2NNC(=S)Nc2cc(C)ccc2C)c(C)c1	10%	-5%	-2%	-72%	-15%	-24%
SMILES	IMPase Li inh	KDM4E inh	Epigenetic reg	Sfp PPTase inh	NPSR antag	KAT2A inh
Cc1ccc2c(=O)c3cccc(CC(=O)O)c3oc2c1C	·	·	·	-8%	·	-23%
COc1ncc2nc(-c3cccs3)c(=O)n(-c3ccccc3)c2n1	?	·	·	-28%	·	40µM*
OC1CCN(C(=S)Nc2ccc(Nc3ccccc3)cc2)CC1	4%	8%	-1%[10.1 µM]	18µM*	-12%	-4%
C[C@H](c1ccccc1)N1C(=O)[C@H]2[C@@H]3[C@H](O)[C@H](O)CC(=O)[C@H]3CC[C@H]2C1=O	·	·	1%[10.1 µM]	-1%	·	·
N#Cc1ccc(Cl)cc1NC(=O)CNCc1cccs1	·	·	·	56µM*	·	?
CN1CCc2c(sc3c2c(=O)n(-c2ccccc2)c2n[nH]c(=S)n32)C1	4%	-14%	4%	40µM*	-12%[46.1 µM]	-7%
COCCOC(=O)C1=C(C)NC2(O)c3ccccc3C(=O)C12O (centres undefined)	9%	9%	-2%	89µM*	33%	-5%
COCCn1c(=O)c(-c2ccc(Cl)cc2)nc2cnc(Oc3cccc(Cl)c3)nc21	-4%	·	·	?	·	-6%
Cc1cc(C)n(CC(O)Cn2c3ccccc3c3ccccc32)n1 (centres undefined)	59%[38.3 µM]	13%	-2%	50µM*	?	-5%
Cc1ccc(C2=Nc3ccccc3SC(c3cccc([N+](=O)[O-])c3)C2)cc1 (centres undefined)	·	?	1%	8.9µM*	60%	-21%
O=C(O)c1ccc2nc(-c3cc4cccc(O)c4oc3=O)[nH]c2c1	·	·	-1%	·	·	-20%
CC[C@H](C)[C@H](NC(=O)[C@H](Cc1ccc(O)cc1)NC(=O)[C@@H](NC(=O)[C@H](CCCN=C(N)N)NC(=O)[C@@H](N)CC(=O)O)C(C)C)C(=O)N[C@@H](Cc1ccc(N)cc1)C(=O)N1CCC[C@H]1C(=O)N[C@@H](Cc1ccccc1)C(=O)O	·	·	·	3%	·	0%
CCC1=C2CC[C@H]3C(=O)N(CC)C(=O)[C@H]3[C@H]2[C@@]2(C)C(=O)N(CC(=O)OC)C(=O)N2C1=O	-7%	-12%	0%	1%	·	·
COc1ccc(C(N)=S)c(OC)c1	4%	-1%	0%	45µM*	20%	-6%
O=C(Nc1nnc(-c2ccco2)o1)c1ccc(N2C(=O)CCC2=O)cc1	-2%	-1%	-1%	79µM*	5%	-16%
O=C(CN1CCOCC1)N1CCc2ccccc2C(c2ccccc2)C1 (centres undefined)	17%[38.3 µM]	?	-3%	?	-20%[46.1 µM]	-7%
COc1cc(/C=C2/C(=O)NN(c3ccc(F)cc3)C2=O)cc(Cl)c1O	·	·	·	45µM*	·	-5%
CC[C@H](C)[C@H](NC(=O)[C@@H]1CCCN1C(=O)[C@H](Cc1cnc[nH]1)NC(=O)[C@@H](NC(=O)[C@H](Cc1ccc(O)cc1)NC(=O)[C@@H](NC(=O)[C@H](CCCN=C(N)N)NC(=O)CNC)C(C)C)[C@@H](C)CC)C(=O)O	·	·	·	24%	·	-15%
COc1ccc2c(c1OC)C(=O)N1c3ccccc3N=C(c3ccc([N+](=O)[O-])cc3)CC21 (centres undefined)	9%	4%	3%	20µM*	-22%[46.1 µM]	2%
COc1ccc(N2CSC3=C(C#N)C(c4cc(OC)c(OC)cc4OC)CC(=O)N3C2)c(OC)c1 (centres undefined)	12%[38.3 µM]	-14%	0%	3.5µM*	-7%[46.1 µM]	-22%

Screening results: PubChem, National Center for Advancing Translational Sciences (NCATS)
